# Source: PubChem BioAssay (National Center for Advancing Translational Sciences (NCATS))
# Rows were chosen to be rich in hits. Some 21% of all compounds tested hit in one or more screens of this group.
# DRD3 antagonist – D3 dopamine receptor (human) antagonism; D3R cells, DiscoveRx beta-arrestin luminescence, antagonist mode; stronger effect = lower value; AID 652054; P35462; 360,000 compounds, 2.5% hits; max response, negative = inhibition, %; in the data active = max response below about -50%; inconclusive = no clear call, values can overlap the other calls; also: % is scaled to controls: 0 for no effect and ±100 for the full control effect
# Target sequence (P35462 whole entry, looked up): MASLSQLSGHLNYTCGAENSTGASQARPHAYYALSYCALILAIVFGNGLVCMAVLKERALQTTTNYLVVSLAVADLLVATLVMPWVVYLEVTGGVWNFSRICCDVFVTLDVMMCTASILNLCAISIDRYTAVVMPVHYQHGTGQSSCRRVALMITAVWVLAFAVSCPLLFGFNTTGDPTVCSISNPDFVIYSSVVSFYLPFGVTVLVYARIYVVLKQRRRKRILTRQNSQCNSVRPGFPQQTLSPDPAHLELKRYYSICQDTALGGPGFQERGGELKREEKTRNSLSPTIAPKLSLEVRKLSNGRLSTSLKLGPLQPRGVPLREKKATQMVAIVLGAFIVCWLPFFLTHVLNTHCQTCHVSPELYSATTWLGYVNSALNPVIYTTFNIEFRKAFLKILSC
#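 Cells expressing the human receptor were seeded at 1500 cells/well, incubated overnight at 37 degrees C in 5% CO2, then exposed to library compounds with dopamine controls for 90 minutes at 37 degrees C before luminescent detection.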
# IL-1B inflam inh – inhibitors of inflammasome signaling (IL-1 beta secretion); THP-1 LPS/ATP IL-1B secretion, AlphaLISA, 16 h; stronger effect = lower value; activity change, % at 57.5 µM; AID 743279; 360,000 compounds, 4.7% hits; in the data active = activity change below about -50%; inconclusive = mostly about -30% to -49%; also: % is scaled to controls: 0 for no effect and ±100 for the full control effect
#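 Secreted IL-1B measured by AlphaLISA bead assay after 16 h compound exposure of THP-1 cells; compounds (final up to 57.5 uM) added 1 h before LPS (250 ng/mL) and ATP (1.25 mM) stimulation; lower signal means less secretion.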
# D3 ag – D3 dopamine receptor (human) agonism; P35462; D3R DiscoveRx beta-arrestin cells, luminescence, 90 min; max activation, %; 410,000 compounds, 0.58% hits; in the data active = max activation above about 30%; also: 0% is about no effect
#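 Agonist mode: compounds and dopamine controls were applied to plated cells for 90 min at 37 degrees C after an overnight attachment at 1500 cells/well. Luminescent read-out followed 30 - 60 minutes at room temperature with DiscoveRx detection reagent.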
# DT40 TDP1 CPT – DT40-hTDP1 cell growth loss with CPT; chicken DT40 Tdp1-/-;hTDP1 cells + 20 nM CPT, ATP luminescence, 48 h; Potency, µM (titrated, usually from 46.2 µM), for inactives: at the highest dose activity change, negative = growth inhibition, actives largely listed as inhibitors; 420,000 compounds, 12% hits; AID 686979; also: potency is read from the fitted curve at half-maximal effect; % is scaled to controls: 0 for no effect and ±100 for the full control effect; nearly all actives have a fitted effect of over 55% in size
#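 Chicken DT40 Tdp1-/- cells complemented with human TDP1, 400 cells/well, exposed to compounds plus 20 nM camptothecin for at least 48 h at 37 C; viability read as ATP content by CellTiter-Glo luminescence.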
# ClpP mod – qHTS Assay for Activators of ClpP; 340,000 compounds, 1.9% hits; purified B. subtilis ClpP, FRET peptide cleavage, 20 min; Potency, µM (highest dose often 57.5 µM), for the others: top-dose activity change, negative = active; ATP-dependent Clp protease proteolytic subunit (Bacillus subtilis (strain 168)), P80244; active = well fitted falling curve with a large enough effect; inconclusive = small, poorly fitted or top-dose-only effect; inactive = no such curve, though single readings can be large or run the other way; also: potency is read from the fitted curve at half-maximal effect; the source files actives as falling curves though it sought activators and does not explain the sign; nearly all actives have a fitted effect of over 65% in size
# Target sequence (P80244 whole entry, looked up): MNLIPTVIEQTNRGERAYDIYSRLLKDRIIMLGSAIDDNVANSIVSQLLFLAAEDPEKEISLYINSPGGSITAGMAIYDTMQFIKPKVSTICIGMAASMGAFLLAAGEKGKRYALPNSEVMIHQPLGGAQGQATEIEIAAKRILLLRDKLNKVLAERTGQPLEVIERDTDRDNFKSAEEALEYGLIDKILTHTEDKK
#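 FRET quenching reversal measured ClpP activation: 10 microg/mL B. subtilis ClpP at pH 8 with the FRET-FV decapeptide, read at 430 nm after 320 nm excitation. The 20-min minus 0-min signal was scaled between DMSO/no-enzyme wells and ADEP (5.8 microM final).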
# DT40 TDP1 no CPT – qHTS for Inhibitors of human tyrosyl-DNA phosphodiesterase 1 (TDP1): qHTS in cells in absence of CPT | DT40 Tdp1-/- hTDP1 cells, no CPT, ATP luminescence, 48 h | Potency, µM (series often up to 46.2 µM), for inactives: top-dose activity change, negative = growth inhibition, most hits filed as inhibitors | 420,000 compounds, 15% hits | AID 686978, 2013; also: potency is read from the fitted curve at half-maximal effect; % is scaled to controls: 0 for no effect and ±100 for the full control effect; nearly all actives have a fitted effect of over 55% in size
#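 A cellular qHTS used chicken DT40 cells lacking endogenous Tdp1 but carrying stably transfected human TDP1. Compounds were applied without camptothecin, and cell growth kinetics were judged by ATP-dependent luminescence after ≥48 hr.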
# Numbers without * were called inactive; ? = inconclusive; . = not tested or not shown. Unless noted, calls follow the shape of the dose curve; as a rule, active = well fitted inhibition curve with a large enough effect; inconclusive = small, poorly fitted or top-dose-only effect; inactive = flat fitted curve, though single readings scatter.
SMILES,DRD3 antagonist,IL-1B inflam inh,D3 ag,DT40 TDP1 CPT,ClpP mod,DT40 TDP1 no CPT
O=C1CCC/C=C\C[C@@H](CC(=O)N(CCO)Cc2ccccc2)C(=O)N[C@H](c2ccccc2)CO1,-5,-6,2,-2%,2%,-28%
COc1ccc(CN2C3CCC2CC(NC(=O)c2cccc(F)c2)C3)cc1 (configuration not stated),-86*,8,-15,-15%,2%,18%
Cc1ccc(NC(=O)CSc2nc(=O)n(CCCN3CCOCC3)c3c2CCCC3)cc1F,7,-85*,-1,1%,32µM*,-18%
O=C(N/N=C/c1ccccc1)c1[nH]c2ccc(Br)cc2c1-c1ccccc1,-89*,25,-19,1.2µM*,22µM*,1.2µM*
CN(C)c1ccc(/C=C2/CCCc3c2nc2ccccc2c3C(=O)O)cc1,.,.,.,-2%,-7%,-20%
Cc1onc(-c2ccccc2Cl)c1-c1nc(-c2ccccn2)no1,-6,-17,-5,?,-23%,16µM*
Cc1ncsc1CCOC(=O)C12CC3CC(CC(C3)C1)C2,17,8,1,-24%,2%,-27%
CCOc1ccccc1N(C)C(=O)Cn1nc(Cc2ccncc2)c2ccccc2c1=O,.,.,-6,-17%,-3%,?
CN1C(=O)c2ccccc2Sc2ccc(C(=O)O)cc21,7,25,-3,6%,2%,-4%
O=C(NCc1ccco1)c1cc2nc(-c3cccs3)cc(C(F)(F)F)n2n1,-27,-21,-13,?,35µM*,?
O=C(CSc1nnc(-c2ccc(Cl)cc2)n1-c1ccc(Cl)cc1)N/N=C/c1ccco1,28,0,5,21µM*,1%,?
CS(=O)(=O)N(CC(=O)N1CCN(Cc2ccccc2)CC1)c1ccccc1Br,-58*,-12,-20,?,-4%,?
O=S(=O)(NCC(c1ccco1)N1CCN(c2ccccc2)CC1)c1cc(F)ccc1F (configuration not stated),.,.,-4,?,-6%,?
FC(F)(F)c1ccccc1-c1ccc2ncnc(NCc3cccnc3)c2c1,.,.,.,2.1µM*,.,7.3µM*
CC(C)(C)Nc1nc(Cl)nc(N(C#N)CN2C(=O)c3ccccc3S2(=O)=O)n1,?,-101*,-13,?,.,?
CC(C)(C)c1ccc(C2=CC(c3ccccc3F)n3ncnc3N2)cc1 (configuration not stated),-17,-27,-16,-22%,4%,-18%
O=c1oc2ccc(Cl)cc2cc1-c1nc(-c2cccs2)no1,.,.,-18,-2%,-6%,-1%
COc1ccccc1CNC(=O)CS(=O)(=O)c1ccccc1,12,12,7,9%,1%,4%
Cc1cc(C)n2nc(SCC(=O)N3CCC(C)CC3)nc2n1,-6,20,2,12%,-2%,2%
Clc1ccc2[nH]c(-c3ccccc3)cc2c1,47,7,-14,-14%,28µM*,-29%
CCOC(=O)c1cc(C#N)c(N)nc1C,16,3,11,-2%,22µM*,-16%
NC1=NC(=Nc2ccc(Cl)cc2)c2ccccc21,-1,-14,-3,1%,.,-29%
C=CCC1(CC=C)CCCN1C(=O)C1CCC(=O)N(CCc2ccccc2)C1 (configuration not stated),12,-16,5,9.2µM*,-1%,5.8µM*
CCC(C(=O)NCCC1=CCCCC1)n1nc(C)c2c(C)n(-c3ccccc3)nc2c1=O (configuration not stated),3,0,-13,?,-3%,26µM*
CN1CCN(C(=O)C(=O)Nc2c3c(nn2-c2cccc(Cl)c2)CSC3)CC1,.,.,15,0%,0%,-5%
SMILES,DRD3 antagonist,IL-1B inflam inh,D3 ag,DT40 TDP1 CPT,ClpP mod,DT40 TDP1 no CPT
Cc1noc(C)c1S(=O)(=O)Nc1ccc2c(c1)C(=O)N([C@H](C)CO)C[C@H](C)[C@@H](CN(C)C(=O)NC1CCCCC1)O2,0,-1,10,-1%,-7%,3%
Cc1ccccc1NC(=O)c1ccc(-c2ccc(Cl)cc2Cl)o1,-17,-11,0,?,?,13µM*
CCN1CCN(c2ccc(NC(=O)c3cccc(OCc4ccccc4)c3)cc2)CC1,?,-80*,-6,?,-6%,?
CCOC(=O)c1c(Oc2ccc(OC)cc2)nnc(-c2ccccc2)c1-c1ccccc1,.,.,4,16µM*,-6%,?
O=C1c2cccc3c2[C@H](CCC3)CN1[C@@H]1CN2CCC1CC2,.,.,-5,17µM*,.,15µM*
C[C@@H]1CCCCO[C@H](CN(C)C(=O)Nc2ccc3c(c2)OCO3)[C@@H](C)CN([C@H](C)CO)C(=O)c2cc(NS(=O)(=O)c3ccc(F)cc3)ccc2O1,3,-29,1,?,-1%,21µM*
CC1CCCN(CCCNC(=O)C2CCN(S(=O)(=O)N3CCC4(CC3)OCCO4)CC2)C1 (configuration not stated),0,-6,-1,1%,-3%,3%
COc1ccc(CNC(=O)c2sc3nc4n(c(=O)c3c2C)CCCC4)cc1,.,.,-2,?,-4%,?
CCN(CC)C(=O)C1c2ccccc2Oc2ccccc21,?,-15,4,?,.,?
CN(C)/N=C/c1ccc(/C=N/NC(N)=S)o1,14,9,9,-7%,.,-28%
COc1cc(OC)cc(N2C(=O)N(CC(=O)c3ccc(F)cc3)c3ccccc3S2(=O)=O)c1,.,.,-19,-21%,-7%,-19%
COC(=O)C1=CN(c2ccc(OC)cc2)C=C(C(=O)OC)C1c1ccc(C)c([N+](=O)[O-])c1,-10,-6,-3,?,-2%,21µM*
COC(=O)C1=C(C(=O)c2ccccc2)C(c2ccc(O)c(OC)c2)n2nnnc2N1 (configuration not stated),-19,-1,-15,-10%,-2%,-18%
